Test results from paper PMC5540273 (PLoS ONE, 2017).
Where two headings read alike, the source gives them in different places.

How the values were obtained:
[1] = test system: T1, GRK3; settings: concentration: 1 μM, replicates: in singlicate; n = 1
T1 construct: gene ADRBK2

[2] = test system: GRK4; settings: concentration: 1 μM, replicates: in singlicate; n = 1
[3] = test system: GRK7; settings: concentration: 1 μM, replicates: in singlicate; n = 1
[4] = test system: GSK3A; settings: concentration: 1 μM, replicates: in singlicate; n = 1
[5] = test system: GSK3B; settings: n = 1
[6] = test system: T2, HASPIN; settings: concentration: 1 μM, replicates: in singlicate; n = 1
T2 construct: gene GSG2

[7] = test system: HCK; settings: concentration: 1 μM, replicates: in singlicate; n = 1
[8] = test system: HIPK1; settings: concentration: 1 μM, replicates: in singlicate; n = 1
[9] = test system: HIPK2; settings: concentration: 1 μM, replicates: in singlicate; n = 1
[10] = test system: HIPK3; settings: concentration: 1 μM, replicates: in singlicate; n = 1
[11] = concentration: 1 μM, replicates: in singlicate
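Also: KINOMEscan kinase panel screen.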

| Compound | %Inh [1] | %Inh [2] | %Inh [3] | %Inh [4] | %Inh ([5]; 1 µM) | %Inh [6] | %Inh [7] | %Inh [8] | %Inh [9] | %Inh [10] | %Inh [5, 11] |
| --- | --- | --- | --- | --- | --- | --- | --- | --- | --- | --- | --- |
| O=C(Nc1n[nH]c2nc(-c3ccco3)c(Br)cc12)C1CCN(Cc2ccccc2)C1.O=C(O)[C@H](O)[C@@H](O)C(=O)O (stereo not shown) [SB-742034] | 0% | 11% | 42% | 97.8% | 72% | 0% | 7% | 30% | 32% | 25% |  |
| CC(C)c1cc(-c2ccc3c(N)n[nH]c3c2)nc(N)n1 [GSK2250882] | 0% | 10% | 0% | 0% |  | 83% | 0% | 15% | 0% | 9% | 0% |
| Cc1ccc(NC(=O)Nc2ccccc2F)cc1-c1ccc(C(=O)Nc2ccncc2)cc1 [GSK1398477] | 0% | 30% | 0% | 25% |  | 0% | 0% | 0% | 0% | 10% | 3% |
| CN1c2ccc(-c3ccc(C(N)=O)cc3)cc2-c2[nH]ncc2S1(=O)=O | 0% | 0% | 0% | 25% |  | 28% | 0% | 41% | 23% | 19% | 13% |
| CC(=O)c1c(C)c2cnc(Nc3ccc(N4CCNCC4)cn3)nc2n(C2CCCC2)c1=O | 9% | 7% | 8% | 0% |  | 0% | 0% | 20% | 0% | 0% | 0% |
| CNc1nc(-c2ccc3c(N)n[nH]c3c2)cc(N2C[C@@H](C(=O)Nc3ccccc3)CC[C@H]2C)n1 [GSK2298859] | 0% | 0% | 0% | 26% |  | 13% | 0% | 0% | 0% | 1% | 0% |
| COC(=O)c1cccc(NC(=O)NC2CCN(c3ccnc(Nc4ccc(F)cc4)n3)C2)c1 (stereo not shown) [GSK1379725] | 38% | 0% | 0% | 0% |  | 0% | 0% | 0% | 0% | 0% | 0% |
| CNCc1ccc2nc(NC(=O)c3ccc(C(C)(C)C)cc3)cn2c1 | 36% | 0% | 10% | 3% |  | 5% | 3% | 17% | 13% | 17% | 11% |
| CCn1c(-c2ccccc2)nc2cnccc21 [SB-733416] | 70% | 29% | 0% | 0% |  | 0% | 17% | 0% | 0% | 10% | 25% |
| FC(F)(F)c1ccccc1-c1cc(-c2c[nH]nc2-c2ccccn2)ccn1 [GW679396] | 14% | 0% | 0% | 2% |  | 0% | 0% | 0% | 0% | 17% | 12% |
| Cn1cncc1-c1cc2c(Nc3ccc(OCc4ccccc4)cc3)ncnc2cn1 [GW281179] | 33% | 0% | 0% | 8% |  | 0% | 0% | 0% | 0% | 0% | 11% |
| Cc1cnc(N)c(/C=C/c2cncc(C(=O)NCCc3ccc(Cl)cc3Cl)c2)c1.Cl [GSK190937] | 6% | 0% | 0% | 5% |  | 29% | 0% | 0% | 0% | 26% | 0% |
| CC(=O)c1cccc(NC(=O)NC2CCN(c3ccnc(Nc4ccc(F)cc4)n3)C2)c1 (stereo not shown) [GSK1379710] | 49% | 0% | 0% | 32% |  | 26% | 2% | 0% | 0% | 7% | 4% |
| c1ccc(-c2ccnc3[nH]ccc23)cc1 [SB-693578] | 56% | 3% | 0% | 22% |  | 60% | 0% | 4% | 0% | 34% | 13% |
| CS(=O)(=O)CCNCc1nc(-c2ccc3ncnc(Nc4ccc(OCc5ccccc5)c(Cl)c4)c3c2)cs1.Cl [GW582764] | 99.4% | 4% | 0% | 20% |  | 32% | 0% | 0% | 0% | 0% | 3% |
| O=C(Nc1n[nH]c2cc(-c3ccsc3)ccc12)C1CC1 [SB-732932] | 40% | 79% | 0% | 38% | 29% | 43% | 0% | 7% | 26% | 24% |  |
| CSc1ccc(-c2nc3n(c2-c2ccncc2)CCC3)cc1 [SKF-105561] | 28% | 5% | 0% | 0% |  | 35% | 7% | 0% | 0% | 6% | 20% |

| Compound | %Inh [1] | %Inh [2] | %Inh [3] | %Inh [4] | %Inh ([5]; 1 µM) | %Inh [6] | %Inh [7] | %Inh [8] | %Inh [9] | %Inh [10] | %Inh [5, 11] |
| --- | --- | --- | --- | --- | --- | --- | --- | --- | --- | --- | --- |
| COc1cc2ncnc(Nc3cccc(Br)c3)c2cc1OC.Cl [GI230329] | 26% | 0% | 0% | 0% |  | 20% | 24% | 0% | 0% | 0% | 0% |
| NS(=O)(=O)c1cccc(N/C=C2\C(=O)Nc3ccc(S(=O)(=O)Cc4c(Cl)cccc4Cl)cc32)c1 [GSK398099] | 0% | 0% | 0% | 0% |  | 4% | 0% | 0% | 0% | 12% | 20% |
| COc1ccc(Nc2nccc(N3CCC(NC(=O)C(C)c4ccc(Cl)cc4)CC3)n2)cc1 (stereo not shown) [GSK1379812] | 8% | 0% | 0% | 16% |  | 0% | 0% | 0% | 0% | 15% | 8% |
| Cc1c(Cn2c3ccccc3n3c(=O)cc(N4CCOCC4)nc23)cccc1C(F)(F)F [GSK2306394] | 0% | 0% | 0% | 13% |  | 0% | 0% | 0% | 0% | 16% | 18% |
| Cc1nccc(-c2c(-c3ccc(F)cc3)ncn2CCCN2CCOCC2)n1.Cl [SB-282975] | 34% | 0% | 23% | 23% |  | 23% | 8% | 0% | 0% | 14% | 17% |
| O=C1NC(=O)C(c2ccc(Cl)cc2)=C1Nc1cccc(Cl)c1 [SB-317651] | 0% | 21% | 30% | 0% | 15% | 0% | 0% | 19% | 34% | 0% |  |
| O=C1NC(=O)C(c2ccc(Cl)cc2)=C1Nc1ccc(O)cc1 [SB-340867] | 0% | 0% | 0% | 29% | 0% | 9% | 0% | 0% | 0% | 0% |  |
| Cc1cccc2c(-c3ccncn3)c(-c3ccc(F)cc3)nn12 [GW515532] | 0% | 12% | 0% | 1% |  | 21% | 0% | 0% | 0% | 0% | 0% |
| Cc1ccc(NC(=O)Nc2ccc(Cl)c(C(F)(F)F)c2)cc1-c1ccc(C(=O)Nc2ccncc2)cc1 [GSK1398470] | 0% | 10% | 0% | 21% |  | 10% | 0% | 0% | 0% | 0% | 10% |
| COc1cccc(CNC(=O)NC2CCN(c3ccnc(Nc4ccc(F)cc4)n3)C2)c1 (stereo not shown) [GSK1379723] | 37% | 6% | 5% | 11% |  | 0% | 0% | 0% | 0% | 36% | 13% |
| Cl.Cl.Cl.N#Cc1ccc(CCNc2nccc(-c3cccc(CN4CCNCC4)c3)n2)cc1 [GSK2137462] | 0% | 0% | 5% | 31% |  | 42% | 0% | 1% | 0% | 21% | 7% |
| O=C(Nc1n[nH]c2nc(-c3cccs3)c(Br)cc12)C1CC1 [SB-735297] | 0% | 0% | 17% | 93.8% | 52% | 0% | 0% | 27% | 58% | 11% |  |
| COc1ccc(Nc2nccc(N3CCC(NC(=O)C(C)c4ccc(Cl)cc4)C3)n2)cc1 (stereo not shown) [GSK1379735] | 20% | 31% | 0% | 34% |  | 13% | 0% | 0% | 0% | 4% | 0% |
| CC[C@@H]1CO[C@H](C(=O)Nc2ccccc2)CN1c1cc(-c2ccc3c(N)n[nH]c3c2)nc(NC)n1 [GSK2376236] | 0% | 0% | 0% | 12% |  | 0% | 0% | 9% | 0% | 4% | 17% |
| Cc1ccc(-c2nc(Nc3ccncc3)c3ccccc3n2)s1 [GSK189015] | 0% | 13% | 0% | 18% |  | 54% | 10% | 0% | 0% | 41% | 28% |
| Cc1ccc(NC(=O)c2ccc(Cl)cc2)cc1-c1ccc(C(=O)Nc2ccncc2)cc1 [GSK1398467] | 24% | 0% | 0% | 3% |  | 0% | 0% | 0% | 0% | 3% | 17% |
| COc1ccc(CSc2nnc(-c3ccc4nccn4c3)o2)cc1C(F)(F)F | 37% | 0% | 15% | 93.8% |  | 32% | 0% | 31% | 20% | 5% | 93.8% |
